89 molecules from PubChem BioAssay AID743279 (National Center for Advancing Translational Sciences (NCATS), 2014) can be followed below.

SMILES strings stand for the structures. The campaign covered roughly 360,000 compounds. About 17,000 (4.7%) were called active. About 5% were inconclusive and are not listed. The sample as a whole holds a higher share of actives than the screen did. A number with no mark means an inactive call. Rule as the data show it: active = activity change below about -50%; inconclusive = mostly about -30% to -49%; inactive = weaker than that.
% is scaled to controls: 0 for no effect and ±100 for the full control effect.

The assay can be described thus: qHTS for Inhibitors of Inflammasome Signaling: IL-1-beta AlphaLISA Primary Screen. The settings on record: THP-1 LPS/ATP IL-1B secretion, 16 h; at 57.5 µM, active compounds read low. The method in brief: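 Secreted IL-1B measured by AlphaLISA bead assay after 16 h compound exposure of THP-1 cells; compounds (final up to 57.5 uM) added 1 h before LPS (250 ng/mL) and ATP (1.25 mM) stimulation; lower signal means less secretion.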
Background: Quantitative high-throughput screening tests each substance at several concentrations.
On to `CC(=O)OCC(=O)C1(O)CCC2C3CC(C)C4=CC(=O)CCC4(C)C3C(O)CC21C` (centres undefined), for which the activity change is -59.6% (active).

`O=C(CN1CCN(C(=O)c2ccco2)CC1)Nc1ccc2c(c1)OCO2`: the activity change was 21.4%.

With `CC(C)C[C@H](NC(=O)Nc1cccc(C(F)(F)F)c1)C(=O)O`, the activity change was 34.5%.

Take `CC(=O)c1cccc(-c2cnc3c(NC=O)cc(-c4ccccc4Oc4ccccc4)cn23)c1`: the activity change was 98.2%.

As to `COc1ccc(/C=N/Nc2cc(N3CCOCC3)nc(C)n2)c(OC)c1`, the activity change is -8.96%.

Consider `CCCc1[nH]nc2c1C(c1ccc(OC)c(Cn3nc(C)c(Br)c3C)c1)C(C#N)=C(N)O2` (centres undefined), for which the activity change was -67% (active).

As to `O=C(c1c(F)cccc1Cl)N1CCN(c2ccccn2)CC1`, the activity change was -9.43%.

Turning to `CCOC(=O)C1C(=O)NC(N2CCN(c3ccccc3)CC2)=NC1c1ccco1` (centres undefined), the activity change is -8.04%.

Regarding `CCCOC(=O)c1ccc(N2C(=O)c3ccccc3C2=O)cc1`, the activity change is 17.6%.

Take `O=C(C[C@H]1C[C@H]2c3cc(NS(=O)(=O)c4ccc(F)cc4)ccc3O[C@H]2[C@H](CO)O1)NCc1cc(F)ccc1F`: the activity change was 9.17%.

In the case of `CC(=O)Oc1ccc(-c2nc3c(C)cccc3c(=O)o2)cc1`, the activity change was 24.4%.

Turning to `CCc1nc2ccc(C(=O)Nc3ccc(OC)c(OC)c3)cn2c1N(C)C(=O)c1cccc(OC)c1`, the activity change is -8.18%.

As to `COc1ccc(-c2nnc(SC(C)C(=O)NC3CC3)o2)cc1` (centres undefined), the activity change is -5.66%.

In the case of `CCN(CC)C(=O)N1CCN(C(=O)c2ccc(C)cn2)CC1`, the activity change was 13.6%.

With `C[C@@H]1C(c2ccc(F)cc2)=NN(c2ccc(Br)cc2)[C@H]1C(=O)N1CCOC1=O`, the activity change was -54.4% (active).

Regarding `COc1cc2nnn(-c3ccncc3)c2cc1OC`, the activity change is -22.1%.

For `CC1CCN(C(=S)c2cccc(O)c2)CC1`, the activity change was 10.7%.

With `Cc1ccc(-c2csc(NC(=O)Cn3[nH]c(=O)c4ccccc4c3=O)n2)cc1`, the activity change is 10.3%.

With `CCNC(=O)C1(C)CCCN(Cc2noc(-c3ccccc3OC)n2)C1` (centres undefined), the activity change was -5.34%.

Regarding `CCCS(=O)(=O)C(=C1Nc2ccccc2N1)S(=O)(=O)CCC`, the activity change was 3.44%.

For `COc1ccc(-c2cc(C(F)(F)F)nc(SCCC(=O)NCc3ccco3)n2)cc1`, the activity change was -20.3%.

With `O=C1CCC/C=C/C[C@@H](CC(=O)N(CCO)Cc2ccccc2)C(=O)NC[C@H](c2ccccc2)O1`, the activity change was -15.8%.

As for `Cc1ccc(C)c(NC(=S)NNC(=S)Nc2ccc(C(C)C)cc2)c1`, the activity change was -52.5% (active).

`C[C@H]1Cn2cnc(C(=O)N[C@@H](Cc3c[nH]c4ccccc34)C(=O)OC(C)(C)C)c2C(=O)N1`: the activity change is 33.4%.

With `Cc1ccc(-c2noc(CSc3nnc(-c4cccs4)n3C)n2)cc1`, the activity change is 34.2%.

In the case of `O=C(NC1CCCC1)C1c2ccccc2OCC(=O)N1Cc1ccccc1` (centres undefined), the activity change is 27.8%.

Take `Cc1cc(C)cc(C(=O)NC(CC(N)=O)c2ccc(N3CCC(N4CCCCC4)CC3)c([N+](=O)[O-])c2)c1` (centres undefined): the activity change is -16.2%.

Turning to `O=C(O)C(=Cc1ccccc1[N+](=O)[O-])c1ccccc1`, the activity change was 12.6%.

Take `O=S(=O)(c1cccc(C(F)(F)F)c1)N1c2ccccc2-n2cccc2C1c1cccnc1` (centres undefined): the activity change is 41.9%.

As to `CN1OC[C@@H]2CN(C(=O)c3cccnc3)[C@H](c3ccc(N4CCCCC4)cc3)C[C@@H]21`, the activity change is 3.15%.

As for `COC(=O)[C@]12CCCCC=C1N(CCC1=CCCCC1)C(=O)[C@H](CC(=O)NCC1CCCCC1)C2`, the activity change is -28.6%.

With `CC(=O)Oc1c(C(=O)c2nnc(C)o2)c(=O)n(Cc2ccccc2)c2ccccc12`, the activity change was -63.6% (active).

`CN(Cc1ccccc1)C(=O)COc1ccccc1`: the activity change is -10.6%.

As to `Cc1ccc(S(=O)(=O)N2CCN(C(=O)Cc3sc(C)nc3-c3ccc(F)cc3)CC2)c(C)c1`, the activity change was -50.5% (active).

Consider `CCn1c(SCC(=O)NCC2CCCO2)nc2ccccc21` (centres undefined), for which the activity change is 31.3%.

In the case of `Cc1ccccc1-c1ccc2c(c1)O[C@@H](CN(C)Cc1ccc(C(=O)O)cc1)[C@@H](C)CN([C@H](C)CO)S2(=O)=O`, the activity change is 20.6%.

With `COc1cccc(NC(=O)COC(=O)/C=C/c2ccco2)c1`, the activity change is 19.5%.

Turning to `Cc1nn(-c2ccccc2)nc1C(=O)OCC(=O)N1CCCCC1C` (centres undefined), the activity change is 12%.

Consider `O=C(NCC(c1ccco1)N1CCc2ccccc21)c1cccc(F)c1` (centres undefined), for which the activity change was -86.4% (active).

Turning to `N#C/C(=C\c1ccccc1C(F)(F)F)C(=O)Nc1ccccc1F`, the activity change is -50.4% (active).

With `COC(=O)c1ccc(Oc2nc(NC(C)C)nc(SC)n2)cc1`, the activity change is 19.1%.

Regarding `COCCn1cnc2c1c(=O)n(Cc1ccc(Br)cc1)c(=O)n2Cc1ccccc1`, the activity change is -61.2% (active).

On to `CCOCCCNC(=O)C(NC(=O)Cc1c[nH]c2ccccc12)c1ccc(OC)cc1` (centres undefined), for which the activity change was 10.6%.

For the molecule `CCc1ccc(OC2(C)CCN(CCOc3ccc(C)cc3)C2)cc1` (centres undefined), the activity change was -10%.

As for `Cn1cc([N+](=O)[O-])c(C(=O)Nc2ccc3c(c2)OCCO3)n1`, the activity change was -66.8% (active).

For the molecule `CC1CN(C(=O)c2cccc(NS(=O)(=O)c3ccc(Br)cc3)c2)CC(C)O1` (centres undefined), the activity change is 53%.

In the case of `CCN(CCCNC(=O)CSc1cc(=O)n(C)c2cc(Cl)ccc12)Cc1ccccc1`, the activity change is -66.3% (active).

On to `COc1ccc(C(=O)NCC(=O)N/N=C/c2ccc([N+](=O)[O-])o2)cc1OC`, for which the activity change is -85.8% (active).

In the case of `CC12CCC(=O)N1C(C(=O)NCCN1C(=O)S/C(=C\c3ccccc3F)C1=O)CS2` (centres undefined), the activity change is -53.4% (active).

With `O=S1(=O)CC(N2CCC(Cc3ccccc3)CC2)CN1Cc1ccccc1` (centres undefined), the activity change was 21.9%.

Take `CCCOc1ccc(F)cc1-c1cc(C(=O)Nc2ccc(F)cc2)[nH]n1`: the activity change was 3.22%.

As to `CCOc1c(OC)cc(C2C(C#N)=C(N)Oc3n[nH]c(-c4ccncc4)c32)cc1OC` (centres undefined), the activity change is 25.5%.

As to `COc1cccc2oc(CCc3ccccc3)cc(=O)c12`, the activity change was -5.15%.

`CSCCC(NC(=O)COc1ccccc1)C(=O)OCc1ccc(Cl)cc1` (centres undefined): the activity change is 6.8%.

Consider `O=C(NCC(=O)N1CCCC(C(F)(F)F)C1)c1ccccc1F` (centres undefined), for which the activity change is 6.36%.

Take `Cc1c(C(C)(C)O)[nH]c2ccc(C#N)cc12`: the activity change is 38.6%.

With `CCc1nc(C)ccc1OCC(=O)N(CC)CC`, the activity change is 6.9%.

For the molecule `COc1ccc(CNC(=O)C2CCN(S(C)(=O)=O)CC2)cc1`, the activity change is 14.1%.

Take `Cc1ccc(NC2=C(Cl)C(=O)OC2OC(=O)c2ccccc2C)cc1` (centres undefined): the activity change was -89.8% (active).

On to `COc1ccc(S(=O)(=O)N(C)CC(=O)NCCCN2CCOCC2)cc1Cl`, for which the activity change is 25.8%.

As for `Cn1cc(C2OC(=O)c3ccccc32)c2ccccc21` (centres undefined), the activity change is -66% (active).

Turning to `OCC1OC(n2cnc3c(N4CCCC4)ncnc32)C(O)C1O` (centres undefined), the activity change was 86.8%.

As to `Fc1ccc2[nH]c3c(N4CCSCC4)ncnc3c2c1`, the activity change is -62% (active).

In the case of `CN[C@H]1C[C@H]2c3cc(Oc4ccccc4C)ccc3CCN2C(=O)[C@H]1[C@H](C)O`, the activity change was -11%.

As to `CCOC(=O)[C@]12CCCC=C1N(Cc1ccc(Cl)cc1Cl)C(=O)[C@H](CC(=O)N1CCCCC1)C2`, the activity change was -12.7%.

For `CNc1nc(=O)n(C2CCCO2)cc1C` (centres undefined), the activity change was -1.08%.

In the case of `CCCC1C(c2ccccc2)C(C#N)(C#N)C2(C#N)CC1(N)NC2=O` (centres undefined), the activity change is 3.18%.

In the case of `CN(C)C(CNC(=O)c1cc2ccccc2o1)c1ccccc1` (centres undefined), the activity change was -4.24%.

As to `CCCCN(Cc1ccccc1)C(=O)C1CCN(Cc2sccc2C)CC1`, the activity change is -20.5%.

On to `NC(=O)c1ccc(NC(=O)COC(=O)c2ccc([N+](=O)[O-])cc2)cc1`, for which the activity change is 3.51%.

Regarding `COc1ccc(OCC(O)CNCCNc2nccc(C(F)(F)F)n2)cc1` (centres undefined), the activity change was -18.5%.

Turning to `Cc1cc(C(=O)COc2ccccc2Cl)c(C)n1C1CC1`, the activity change is 0%.

Take `CC(C)(C(=O)N1CCC1(C)C(=O)NS(=O)(=O)c1ccc(Br)cc1)c1ccccc1` (centres undefined): the activity change was 17%.

In the case of `OC(c1ccccc1)(c1ccccc1)C1CCN(CCCOc2ccccc2)CC1`, the activity change was -28.1%.

Turning to `CCC(CC)C(C(=O)NC1CCCC1)N1CCN(c2cc(C)nc3ccccc23)CC1` (centres undefined), the activity change was -20.5%.

`COc1cc(Br)cc(/C=N/c2ncn[nH]2)c1O`: the activity change is -55.5% (active).

Turning to `CCCCn1c(N)c(N(CC(C)C)C(=O)c2cnc(C)cn2)c(=O)[nH]c1=O`, the activity change is -2.8%.

On to `CC1(C(=O)NS(=O)(=O)c2cccc(F)c2)CCN1C(=O)Cc1ccc(Cl)cc1Cl` (centres undefined), for which the activity change is -15.9%.

Consider `CCOC(=O)c1c(NC(=O)c2ccc(S(=O)(=O)N(C)CC3CCCO3)cc2)sc2c1CC(C)(C)NC2(C)C` (centres undefined), for which the activity change is -16.8%.

Consider `COc1cc(SC#N)ccc1N=Cc1c(C)[nH]n(-c2ccc(C)cc2)c1=O`, for which the activity change was -83.8% (active).

For `COc1ccc(-c2cc(C(=O)NCCCN3CCCC3=O)c3ccccc3n2)cc1OC`, the activity change was 0%.

`COc1ccc(CCNC(=O)COC(=O)c2cnc(Cl)c(Cl)c2)cc1`: the activity change was -11.2%.

In the case of `Cc1ccc(OCCNC(=O)c2cccc(S(=O)(=O)N3CCN(Cc4ccccc4)CC3)c2)cc1`, the activity change is -14.6%.

As to `O=C(CCCN1C(=O)/C(=C\c2ccccc2)SC1=S)Nc1ccccc1O`, the activity change is -71.6% (active).

As for `COc1ccc(NC(=O)C2(C)Cc3c(-c4cccc(NC(C)=O)c4)ccnc3O2)cc1` (centres undefined), the activity change is 48.5%.

For `O=C(c1ccc(Cl)c([N+](=O)[O-])c1)N1CCN(c2ccccc2)CC1`, the activity change is -26.9%.

For `Cc1ccc(S(=O)(=O)NCC(=O)N(CC(=O)NC(C)(C)C)Cc2cccs2)cc1`, the activity change is 14.4%.

On to `CNC(=S)N/N=C/c1cn(Cc2ccc(C)cc2)c2ccccc12`, for which the activity change is -7.55%.

As to `O=C(CSc1nc2cccc(F)c2c(=O)n1-c1ccccc1)Nc1ccc2c(c1)CCC2`, the activity change is 0%.
